From PubChem BioAssay (NCI) come the findings set out here.

Compounds without any hit were thinned out: in the full panel of roughly 83,000, 20% have a hit.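 How to read the values: 0–100, growth inhibition (40 = 60% inhibited); 0, no net growth; -100 to 0, cell death (-40 = 40% of starting cells died; -100 = all dead).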 Values without a mark were called inactive. Active and inactive are the calls of the source. The calls were made as follows: active = growth percent below 10; inactive = the rest.

Assay in all cases: NCI-60 one-dose screen, 48 h (100 = growth as untreated, 0 = no growth, -100 = all killed)
Common to all, as to conditions: 10 µM

Assay [1] deals with HT29 colon.
In assay [2] the test system is SNB-75 CNS.
Assay [3] deals with SNB-19 CNS.
Assay [4] concerns U251 CNS.
Assay [5] concerns PC-3 prostate.
The subject of assay [6] is SK-MEL-5 melanoma.
For assay [7], the system named is UACC-62 melanoma.
Assay [8] deals with LOX IMVI melanoma.
Assay [9] relates to SK-MEL-28 melanoma.
Assay [10] relates to SK-MEL-2 melanoma.
Assay [11] has as its system SN12C renal.
Assay [12] has as its system UO-31 renal.
In assay [13] the test system is TK-10 renal.
Assay [14] relates to CAKI-1 renal.
For assay [15], the system named is A498 renal.
Assay [16] concerns CCRF-CEM leukemia.
The test system of assay [17] is MOLT-4 leukemia.
Assay [18] deals with SR leukemia.
For assay [19], the system named is ACHN renal.

`N#Cc1ncc(Br)c(NC2CCCCCC2)n1`: the growth in [1] is 120%; in assay [2], 83.8%; in [3], 91.5%; in assay [4], 92%; in assay [5], 92.5%; in assay [6], 103%. Besides, the growth is 95.5% in assay [7]; 101% in assay [8]; 104% in assay [9]; 104% in assay [10]; 93.5% in assay [11]; 84.7% in assay [12]. Moreover, the growth was 134% in assay [13]; 89.4% in [14]; 103% in assay [15]; 85% in [16]; 86.8% in assay [17]; 80.9% in assay [18].

With `CCC(=O)N1C/C(=C/c2ccc(Br)cc2)C(=O)/C(=C/c2ccc(Br)cc2)C1`, the growth was -58.9% (active) in assay [1]; 1.74% (active) in assay [2]; -32.7% (active) in assay [3]; -81.4% (active) in assay [4]; -42.8% (active) in [5]; -53.8% (active) in [6]. The growth was -80.3% (active) in [7]; -87.7% (active) in assay [8]; -72.4% (active) in [9]; -33.8% (active) in assay [10]; -48.8% (active) in assay [11]; -95.9% (active) in [12]. The growth in [13] was -31.2% (active); in assay [19], -54.9% (active); in assay [15], -66.4% (active); in [16] it was -12% (active); in assay [17], -15.1% (active); in [18] it was -35.6% (active).

As for `Cc1[nH]nc2c1C(c1cnn(C)c1)C(C#N)=C(N)O2` (stereo not given), the growth in [1] was 114%; in assay [2] it was 73.6%; in assay [3] it was 98.2%; in assay [4] it was 102%; in assay [5], 91.2%; in [6], 105%. Moreover, the growth in [7] was 111%; in [8] it was 94.9%; in assay [9], 110%; in [10], 93.8%; in assay [11] it was 103%; in assay [12], 81.3%. The growth is 102% in assay [13]; 104% in [19]; 69.9% in assay [15]; 101% in assay [16]; 98.6% in assay [17]; 89.3% in [18].

For `CCCCCCCC(C)NCCO` (stereo not given), the growth in [1] was 103%; in assay [2], 99.4%; in assay [3], 109%; in assay [4], 108%; in [5] it was 105%; in assay [6], 101%. For the same compound, the growth in assay [7] was 113%; in assay [8] it was 92.8%; in [9], 112%; in assay [10], 106%; in assay [11], 112%; in [12], 80.8%. Besides, the growth is 105% in assay [13]; 97.1% in assay [14]; 104% in assay [15]; 99.6% in assay [17]; 108% in [18].

On to `O=C(Nc1ccc(Cl)cc1)N1NC(c2ccc(Cl)cc2)C=C1c1ccccc1` (stereo not given), for which the growth was 103% in assay [1]; 72.1% in assay [2]; 109% in assay [3]; 97.1% in [4]; 107% in assay [5]; 94.6% in assay [6]. The growth in assay [7] was 105%; in assay [8], 104%; in [9], 109%; in assay [10] it was 107%; in assay [11], 108%; in [12], 85.8%. Further, the growth was 103% in assay [13]; 103% in assay [14]; 103% in [15]; 58.3% in assay [16]; 83.7% in assay [17]; 81.4% in assay [18].

Take `N#CCCN1C/C(=C/c2ccc(Br)cc2)C(=O)/C(=C/c2ccc(Br)cc2)C1`: the growth in assay [1] was -33.8% (active); in assay [2], 33.3%; in assay [3] it was -46.6% (active); in [4] it was -80.8% (active); in assay [5], -34% (active); in assay [6] it was 1.94% (active). The growth is -75% (active) in [7]; -71.3% (active) in assay [8]; -36.8% (active) in assay [9]; 5.41% (active) in assay [10]; -51.2% (active) in [11]; -91.3% (active) in assay [12]. The growth in assay [13] is -29.1% (active); in assay [14], -7.84% (active); in assay [15], -39.7% (active); in assay [16] it was -5.67% (active); in assay [17], 2.26% (active); in [18] it was -17.3% (active).

As for `C#Cc1ccc(-n2c(/C=C/c3cc(OC)cc(OC)c3)nc3ncccc3c2=O)cc1`, the growth in assay [1] is 100%; in assay [2] it was 55%; in assay [3], 98%; in [4], 72%; in [5], 68.5%; in [6], 60.7%. In addition, the growth in assay [7] was 85.8%; in assay [8], 76.2%; in [9] it was 96.7%; in [10] it was 53.7%; in assay [11], 81.8%; in assay [12], 87.6%. In addition, the growth is 81.6% in assay [13]; 67.1% in assay [19]; 91.9% in [15]; 69% in assay [16]; 58.3% in [17]; 44.8% in assay [18].

As to `CN(Cc1ccccc1)Cc1ccc([N+](=O)[O-])cc1I`, the growth in assay [1] was 93.8%; in [2], 94.7%; in assay [3], 91.6%; in assay [4] it was 89.4%; in assay [5], 90.5%; in [6] it was 93.5%. In addition, the growth in assay [7] is 94.2%; in [8], 102%; in [9], 97.1%; in [10] it was 95.3%; in [11] it was 99.9%; in assay [12], 88.4%. Also, the growth in assay [13] was 106%; in assay [19] it was 101%; in assay [15], 81.4%; in [17], 91.1%; in assay [18] it was 67.2%.

As for `COc1cc(NC(=O)c2sc3nc4c(cc3c2N)C(O)CCC4)cc(OC)c1` (stereo not given), the growth in assay [1] was 67%; in assay [2] it was 82.1%; in assay [3], 93.6%; in [4], 78.6%; in [5], 99.5%; in assay [6] it was 88.4%. Besides, the growth in assay [7] was 73%; in [8], 93.3%; in assay [9], 85.1%; in [10], 61.6%; in [11], 93.5%; in [12], 85.1%. Moreover, the growth in [13] is 102%; in [19], 100%; in assay [15] it was 55.2%; in assay [16] it was 68.7%; in assay [17], 63.1%; in assay [18], 16.8%.
